The record followed here is PubChem BioAssay.

Each structure is given as a SMILES string. For part of these data: Results with a measured potency or affinity are listed apart. Activity calls are given as the source filed them.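 The calls were made as follows, unless noted: active = primary screen inhibitor hit that blocks the TRPC4 channel at some tested dose, yielding a dose curve; inactive = the rest.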

Test [1] has as its system TRPC4 beta (transient receptor potential cation channel C4), mouse. Kind of test: activators of mouse TRPC4 channel, confirmation, cell-based, Fluo4 calcium, HEK293 TRPC4beta/mu-opioid, duplicates, 10 µM (AID 2426;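 active = fluorescence ratio normalized to control raised more than 50% in primary screen plus both repeat runs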). As to conditions: Fluo4 calcium fluorescence, at 10 µM; active compounds read high.
Test [2] has as its system transient receptor potential cation channel C4 beta (TRPC4), mouse. Kind of test: activators of mouse TRPC4 channel, confirmation, cell-based, second round, Fluo4, HEK293 TRPC4beta/mu-opioid, 1 µM (AID 2461;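 active = primary screen active and over 50% activation in each of two duplicate runs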). As to conditions: Fluo4 calcium fluorescence, at 1 µM; active compounds read high.
Test [3] has as its system TRPC4 (transient receptor potential cation channel C4 beta), mouse. Briefly: positive allosteric modulators of mouse TRPC4, confirmation, cell-based, second round, Fluo-4, HEK293 TRPC4beta/mu-opioid, 1 µM (AID 2554;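 active = primary screen hit whose fluorescence ratio, in both repeats, exceeds the weak agonist control mean by 3 SD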). The settings on record: DAMGO EC20, Fluo-4 calcium flux, at 1 µM; active compounds read high. In general terms: Calcium assays in cells follow changes in intracellular calcium, usually with a dye or a luminescent sensor.

In test [4] the test system is TRPC4 beta (transient receptor potential cation channel C4), mouse. Kind of test: positive allosteric modulators of mouse TRPC4, confirmation, cell-based, Fluo-4, HEK293 TRPC4beta/mu-opioid (AID 2555;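 active = primary screen hit whose calcium fluorescence ratio, in both repeats, exceeds the weak agonist control mean by 3 SD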). As to conditions: DAMGO EC20, Fluo-4 calcium flux, at 10 µM; active compounds read high.
Test [5] concerns the target Short transient receptor potential channel 4 (Mus musculus) (UniProt Q9QUQ5). Kind of test: inhibitors of mouse TRPC4 channel, confirmation, cell-based, Fluo4, HEK293 TRPC4beta/mu-opioid (AID 2636;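 active = calcium signal cut by more than 3 SD below the full-agonist control yet still positive, in both repeats and the earlier primary screen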). As to conditions: DAMGO, Fluo4 calcium flux, at 10 µM; active compounds read high.
The target is the same in test [6]. Briefly: inhibitors of mouse TRPC4 channel, confirmation, cell-based, second round, Fluo4, HEK293 TRPC4beta/mu-opioid, 1 µM (AID 2637;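 active = calcium signal ratio cut to more than 3 SD under the fully stimulated control mean yet still positive, in both repeats and the primary screen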). As to conditions: Fluo4 calcium flux, DAMGO, at 1 µM; active compounds read high.
For test [7] the target is unchanged. Briefly: mouse TRPC4 channel activators, dose response, cell-based, HEK293 TRPC4/mu-opioid, Fluo-4 calcium (AID 434937;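 active = primary screen activator hit with a dose response curve and TRPC4 channel activation at any tested dose; inactive = no activation, no dose response, or not a primary hit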).
Test [8] shares this target. Kind of test: TRPC4 positive allosteric modulators, dose response, cell-based, HEK293 TRPC4/mu-opioid, Fluo-4 calcium, EC20 DAMGO (AID 434941;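 active = earlier screen potentiator hit that boosts the TRPC4 ion channel at some dose, with a dose response; inactive = no potentiation, no dose response, or not a prior hit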;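 also: calcium entry triggered by an EC20 dose of DAMGO at the co-expressed mu-opioid receptor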).
Test [9] shares this target. Briefly: mouse TRPC4 channel inhibitors, dose response, cell-based, HEK293 TRPC4/mu-opioid, Fluo-4 calcium (AID 434942).
Test [10] addresses Short transient receptor potential channel 6 (Mus musculus) (UniProt Q61143). Kind of test: inhibition of mouse TRPC6 channel, confirmation, selectivity assay for TRPC4 inhibitor project, cell-based, HEK293, membrane potential dye, duplicate (AID 434948;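 active = active in primary screen and both duplicates, each dropping signal beyond three positive-control SD with fluorescence still positive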). As to conditions: HEK293 TRPC6, membrane potential dye fluorescence, at 10 µM, stimulated with maximal-effect acetylcholine; active compounds read high.

Test [11] shares this target. Briefly: activation of mouse TRPC6 channel, confirmation, selectivity assay for TRPC4 activator project, cell-based, HEK293, membrane potential dye, duplicate (AID 434950;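 active = membrane potential signal rise above negative control mean plus 3 SD in both duplicates, also active in the earlier TRPC4 screen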;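 as to activation: 0% = buffer only wells and 100% = acetylcholine maximal-effect wells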). The settings on record: HEK293 TRPC6, membrane potential fluorescence, at 10 µM; active compounds read high.
For test [12] the target is unchanged. Briefly: TRPC6 potentiation by TRPC4 potentiator hits, confirmation, selectivity assay for TRPC4 potentiator project, HEK293 cells, membrane potential dye, duplicate (AID 434952;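 active = compound raising the membrane signal above positive-control mean plus 3 SD in both repeats, and a primary screen hit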). As to conditions: HEK293 TRPC6, membrane potential dye fluorescence, at 10 µM, maximal acetylcholine added after compound; active compounds read high.
The target in test [13] is Short transient receptor potential channel 4 (Mus musculus) (UniProt Q9QUQ5). Kind of test: calcium flux activators in TRPC4/5HT1a cells, counter-screen for TRPC4 activator project, cell-based, second counter screen, HEK293 TRPC4/5HT1a, Fluo-4 (AID 434977;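 active = calcium signal rise above buffer-control mean plus 5 SD in both duplicates, and also a hit in the primary screen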). The settings on record: Fluo-4 calcium flux, at 10 µM; active compounds read high.
Short transient receptor potential channel 4 (Mus musculus), sequence (Q9QUQ5 whole entry, looked up): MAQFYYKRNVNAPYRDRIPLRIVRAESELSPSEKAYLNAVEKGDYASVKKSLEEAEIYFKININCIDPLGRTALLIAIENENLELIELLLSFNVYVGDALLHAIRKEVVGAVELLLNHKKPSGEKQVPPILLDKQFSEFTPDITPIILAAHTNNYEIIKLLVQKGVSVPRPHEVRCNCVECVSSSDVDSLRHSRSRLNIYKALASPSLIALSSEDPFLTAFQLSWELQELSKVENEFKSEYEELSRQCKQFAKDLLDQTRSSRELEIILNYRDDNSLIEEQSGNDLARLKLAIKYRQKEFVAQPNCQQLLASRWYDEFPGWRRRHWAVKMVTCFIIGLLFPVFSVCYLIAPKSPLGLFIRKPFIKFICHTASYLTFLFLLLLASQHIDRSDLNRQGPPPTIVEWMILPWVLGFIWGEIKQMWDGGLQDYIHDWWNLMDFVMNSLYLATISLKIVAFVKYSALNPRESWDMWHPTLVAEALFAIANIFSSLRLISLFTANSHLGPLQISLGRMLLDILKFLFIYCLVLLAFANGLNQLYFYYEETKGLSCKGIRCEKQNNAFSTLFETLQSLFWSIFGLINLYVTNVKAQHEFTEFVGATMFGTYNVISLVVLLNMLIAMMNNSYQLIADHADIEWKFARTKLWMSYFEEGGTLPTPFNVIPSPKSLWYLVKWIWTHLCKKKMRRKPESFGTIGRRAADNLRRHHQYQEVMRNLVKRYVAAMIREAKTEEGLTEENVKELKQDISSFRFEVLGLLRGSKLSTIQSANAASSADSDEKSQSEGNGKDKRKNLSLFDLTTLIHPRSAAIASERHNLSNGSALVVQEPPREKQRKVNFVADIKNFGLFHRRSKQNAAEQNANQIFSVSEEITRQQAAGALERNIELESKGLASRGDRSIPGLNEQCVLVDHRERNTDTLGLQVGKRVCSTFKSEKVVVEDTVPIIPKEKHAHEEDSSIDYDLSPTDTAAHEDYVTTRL
Test [14] can be described thus: calcium flux inhibitors in TRPC4/5HT1a cells, confirmation, counter-screen for TRPC4 inhibitor project, cell-based, second counter screen, HEK293 TRPC4/5HT1a, Fluo-4 (AID 434978;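 active = primary screen active whose calcium signal fell more than 3 SD beyond the full-serotonin control mean in both duplicate plates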;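 also: serotonin given first at submaximal then at maximal dose after compound preincubation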). The settings on record: Fluo-4 calcium flux, at 10 µM, serotonin added to trigger calcium flux; active compounds read high.
In test [15] the test system is TRPC4 (mouse), co-expressed with 5HT1a in HEK293. Kind of test: calcium flux potentiators in TRPC4/5HT1a cells, confirmation, counter-screen for TRPC4 potentiator project, cell-based, second counter screen, HEK293 TRPC4/5HT1a, Fluo-4 (AID 434979;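 active = signal rise over 3 SD above mean of control wells given weak agonist, in both repeats and first screen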). As to conditions: Fluo-4 calcium flux, at 10 µM, serotonin added at its EC20 dose; active compounds read high.
The nature of test [16]: calcium flux activation in mu-opioid HEK293 cells, confirmation, counter-screen for TRPC4 activator project, cell-based, HEK293 mu-opioid receptor line (AID 449723;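 active = hit in primary screen, with calcium signal over 5 SD above buffer well mean in both duplicates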;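 also: counter screen cells carry the mu-opioid receptor alone and lack TRPC4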). The settings on record: Fluo-4 calcium fluorescence, at 10 µM; active compounds read high.
The nature of test [17]: calcium flux enhancement in mu-opioid HEK293 cells, confirmation, counter-screen for TRPC4 allosteric potentiator project, cell-based, HEK293 mu-opioid receptor line (AID 449724;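 active = calcium signal rise more than 3 SD above the low-dose agonist control mean, in both duplicate plates and the primary screen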;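 also: HEK293 cells carrying mu-opioid receptor only with no TRPC4 channel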). As to conditions: Fluo-4 calcium flux, at 10 µM, compound added before EC20 DAMGO stimulus; active compounds read high.

Short transient receptor potential channel 6 (Mus musculus), sequence (Q61143 whole entry, looked up): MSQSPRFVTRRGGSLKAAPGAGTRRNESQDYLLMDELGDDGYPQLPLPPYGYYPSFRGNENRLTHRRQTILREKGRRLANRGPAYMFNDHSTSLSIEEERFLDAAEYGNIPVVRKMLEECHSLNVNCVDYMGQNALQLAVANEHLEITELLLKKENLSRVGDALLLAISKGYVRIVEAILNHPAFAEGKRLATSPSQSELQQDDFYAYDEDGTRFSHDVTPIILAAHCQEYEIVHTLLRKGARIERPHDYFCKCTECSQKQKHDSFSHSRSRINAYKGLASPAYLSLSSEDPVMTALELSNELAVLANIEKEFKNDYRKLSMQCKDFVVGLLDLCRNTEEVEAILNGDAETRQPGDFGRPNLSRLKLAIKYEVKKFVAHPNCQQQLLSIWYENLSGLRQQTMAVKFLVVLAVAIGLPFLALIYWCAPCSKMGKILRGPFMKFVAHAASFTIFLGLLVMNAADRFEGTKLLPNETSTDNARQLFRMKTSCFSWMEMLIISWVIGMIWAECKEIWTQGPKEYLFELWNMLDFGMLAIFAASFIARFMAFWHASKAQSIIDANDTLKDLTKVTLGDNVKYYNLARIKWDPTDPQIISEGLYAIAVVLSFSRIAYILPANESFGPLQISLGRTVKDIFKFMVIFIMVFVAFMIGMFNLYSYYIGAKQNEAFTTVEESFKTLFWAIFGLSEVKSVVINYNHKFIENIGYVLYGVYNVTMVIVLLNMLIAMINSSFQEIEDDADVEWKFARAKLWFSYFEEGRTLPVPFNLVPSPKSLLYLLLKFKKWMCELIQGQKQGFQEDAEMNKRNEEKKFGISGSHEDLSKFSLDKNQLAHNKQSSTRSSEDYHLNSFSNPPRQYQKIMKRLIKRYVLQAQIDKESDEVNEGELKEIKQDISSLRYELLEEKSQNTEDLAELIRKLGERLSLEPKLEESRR

For `C=CCNC(=S)N1CCN(C2CCCCC2)CC1`, the result in [1], in test [2], in test [5], in test [6], in test [7] and in test [8] was inactive. Further, the outcome in test [9], in test [10], in [11], in test [12], in [13] and in test [14] was inactive. Moreover, the outcome in test [16] and in test [17] was inactive. Also, the potentiation in [3] was 53% (active); in [4] it was 36% (active); in test [15], 18.6% (active).
With `Cc1ccc(S(=O)(=O)NC(=O)N2CCN(Cc3c(F)cccc3Cl)CC2)cc1`, the result in test [1], in test [2], in [3], in test [4], in [5] and in [6] was inactive. Further, the result in test [7], in test [8], in [9], in test [10], in test [11] and in test [12] was inactive. Also, the result in [13], in [14], in test [16] and in test [17] was inactive. Moreover, in test [15], the potentiation was 15.3% (active).
Consider `O=C(COC(=O)c1ccccn1)Nc1nc(-c2ccccc2)cs1`, for which the result in test [1], in test [2], in test [3], in test [4], in test [5] and in test [6] was inactive. Also, the result in test [7], in test [8], in test [9], in test [10], in test [11] and in test [12] was inactive. The result in test [13], in test [14], in test [15], in test [16] and in test [17] was inactive.
As for `COC(=O)C1=C(CCc2ccccc2)NC(=O)NC1c1ccc(Cl)cc1` (stereo not given), the outcome in [1], in test [2], in test [3], in test [5], in [6] and in test [7] was inactive. In addition, the result in test [8], in [9], in test [10], in [11], in test [12] and in [13] was inactive. Also, the outcome in test [14], in test [16] and in test [17] was inactive. The potentiation was 35% (active) in test [4] and 39.7% (active) in test [15].
As to `CC(C)(C)C(=O)NCCCc1nc2ccccc2n1CCCOc1ccc(Cl)cc1`, the result in [1], in test [2], in test [3], in [4], in test [5] and in test [6] was inactive. Besides, the result in [7], in [8], in test [9], in [10], in test [11] and in test [12] was inactive. Moreover, the outcome in test [13], in test [14], in test [15], in [16] and in test [17] was inactive.
For `NC(=O)C(c1cccc(Cl)c1)c1ncc(C(F)(F)F)cc1Cl` (stereo not given), the outcome in test [1], in [2], in test [3], in test [4], in [5] and in [6] was inactive. Also, the outcome in [7], in test [8], in test [9], in [10], in test [11] and in [12] was inactive. The outcome in test [13], in test [14], in test [16] and in test [17] was inactive. In addition, the potentiation in test [15] was 7.72% (active).
With `Cc1[nH]c2ccccc2c1C(=O)CN1C(=O)NC(C)(c2ccc(Cl)cc2Cl)C1=O` (stereo not given), the outcome in test [1], in test [2], in test [3], in test [5], in [6] and in [7] was inactive. For the same molecule, the outcome in test [8], in test [9], in test [10], in test [11], in test [12] and in test [13] was inactive. Moreover, the outcome in test [14], in test [16] and in [17] was inactive. Also, the potentiation was 21% (active) in test [4] and 37.7% (active) in test [15].
For the molecule `O=C(CN1CCCC1)N1c2ccccc2Sc2ccc(C(F)(F)F)cc21`, the outcome in test [1], in test [2], in test [3], in [4], in test [5] and in test [6] was inactive. The outcome in test [7], in test [8], in [9], in [10], in test [11] and in test [12] was inactive. Besides, the outcome in [13], in test [14], in test [15], in test [16] and in test [17] was inactive.
As to `COc1ccc(N=C2SCC(=O)N2Cc2ccccc2)cc1`, the outcome in test [1], in test [2], in [3], in [4], in [5] and in [6] was inactive. Further, the outcome in [7], in [8], in test [9], in test [10], in test [11] and in [12] was inactive. For the same molecule, the result in [13], in test [14], in [15], in test [16] and in test [17] was inactive.
On to `Cc1[nH]nc(-c2ccc(O)cc2O)c1-c1nc2ccccc2s1`, for which the outcome in [1], in test [2], in test [3], in test [4], in [5] and in [6] was inactive. Besides, the outcome in test [7], in test [8], in test [9], in test [10], in [11] and in test [12] was inactive. The result in test [13], in test [14], in test [15], in test [16] and in test [17] was inactive.
For `C=CCc1cc(Cl)ccc1OCCCn1ccnc1`, the result in test [1], in test [2], in [4], in test [5], in test [6] and in [7] was inactive. The result in test [8], in test [9], in test [10], in test [11], in [12] and in test [13] was inactive. Further, the result in test [14], in test [15], in test [16] and in test [17] was inactive. Moreover, the potentiation in [3] is 9% (active).
`O=C(C1=C[C@H](c2ccc(C(F)(F)F)cc2)C[C@H](OCCCCO)O1)N1CCN(Cc2ccccc2)CC1`: the result in test [1], in test [2], in test [3], in [4], in test [5] and in [6] was inactive. In addition, the outcome in test [7], in [8], in [9], in test [10], in test [12] and in [13] was inactive. The result in test [14], in test [15], in [16] and in test [17] was inactive. Besides, the activation in test [11] is 35% (active).
With `CCCCNc1c(-c2ccc(SC(C)CC)c(OC)c2)nc2ccc(C)cn12` (stereo not given), the outcome in test [1], in test [2], in [3], in test [4], in test [5] and in test [6] was inactive. The outcome in test [7], in test [8], in [9], in [10], in test [11] and in test [12] was inactive. For the same molecule, the result in test [13], in [14], in [15], in [16] and in [17] was inactive.
Take `O=c1oc2ccccc2c(O)c1/C=C1\C=Nc2ccccc21`: the result in [1], in [2], in test [3], in test [4], in [5] and in test [6] was inactive. The outcome in test [7], in [8], in test [9], in test [10], in [12] and in test [13] was inactive. Also, the result in test [14], in test [15], in [16] and in [17] was inactive. Besides, the activation in test [11] is 32.5% (active).
On to `COc1ccc(Cl)c2sc(N(CCN(C)C)C(=O)CCS(=O)(=O)c3ccc(C)cc3)nc12`, for which the outcome in [1], in [2], in test [4], in test [5], in [6] and in test [7] was inactive. Further, the result in test [8], in test [9], in test [10], in test [11], in test [12] and in test [13] was inactive. Further, the outcome in [14], in test [15], in test [16] and in [17] was inactive. Moreover, in test [3], the potentiation is 12% (active).
